# Active and inactive are the calls of the source. The calls were made as follows: active = hit-call score of the fitted dose curve at least 0.9, where 1 is the maximum; inactive = score below 0.9.
# Key:
# [1] = ATG_CRE_CIS: Attagene CIS-FACTORIAL HepG2 Assay for human cAMP Responsive Element (CRE) binding protein 3 (AID 2282926); conditions: HepG2 CRE cis-reporter, Attagene multiplexed mRNA; actives raise or lower the signal
# Method in brief: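 Readout: fluorescently labelled reporter transcripts resolved by capillary electrophoresis after RT-PCR, taken 24 h post-dosing in transfected HepG2. Endogenous transcription factor activity drives each cis-element reporter; gain or loss of signal fitted relative to DMSO control.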
# [2] = ATG_CMV_CIS: Attagene CIS-FACTORIAL HepG2 Assay for human CMV (Internal Marker) (AID 2282928); conditions: HepG2 CMV promoter reporter, transcription factor profiling; actives raise or lower the signal;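 also: endpoint acts as a background internal control marker rather than a target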
# Method in brief: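 24 h chemical treatment, HepG2 with transient multi-reporter transfection; RNA → oligo(dT) RT → PCR → 6-FAM extension → HpaI digest → CE fluorescence. Bidirectional fit, DMSO negative control.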
# [3] = ATG_DR4_LXR_CIS: Attagene CIS-FACTORIAL HepG2 Assay for human Liver X Receptor (LXR), DR4 submotif (AID 2282929); conditions: HepG2 Attagene DR4 cis-reporter, mRNA transcription; actives raise or lower the signal
# Method in brief: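 Measures endogenous transcription factor activity via a DR4-driven reporter transcript in human HepG2 cells. Compounds incubated 24 h; mRNA quantified by RT-PCR and capillary electrophoresis, analysed as gain or loss of signal versus DMSO.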
# [4] = ATG_AP_1_CIS: Attagene CIS-FACTORIAL HepG2 Assay for human Activator Protein 1 (AP-1) (AID 2282931); conditions: HepG2 Attagene cis-factorial AP-1 reporter mRNA; actives raise or lower the signal
# Method in brief: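 Bidirectional concentration-response fitting against DMSO controls. Underlying signal: reporter mRNA from cis-promoter constructs in transiently transfected HepG2, measured after 24 h by RT-PCR and capillary electrophoresis.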
# [5] = ATG_AP_2_CIS: Attagene CIS-FACTORIAL HepG2 Assay for human Activator Protein 2 (AP-2) (AID 2282932); conditions: HepG2 AP-2 cis-reporter, Attagene transcription factor profiling; actives raise or lower the signal
# Method in brief: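 Read-out: fluorescent reporter mRNA via RT-PCR and capillary electrophoresis, 24 h post-dose in transiently transfected HepG2. Endogenous factors drive cis-promoter reporters; gain or loss of signal fitted bidirectionally against DMSO.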
# [6] = ATG_BRE_CIS: Attagene CIS-FACTORIAL HepG2 Assay for human Bone Morphogenetic Protein (BMP) Response Element (BRE) (AID 2282933); conditions: HepG2 BMP response element reporter, Attagene transcription factor profiling; actives raise or lower the signal
# Method in brief: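 HepG2 cells transiently transfected with multiplexed cis-element reporter units were dosed with chemical for 24 h. Reporter mRNA was measured by RT-PCR with fluorescent labelling, HpaI digestion and capillary electrophoresis; bidirectional fitting relative to DMSO.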
# [7] = target: Transcription factor E2F1 (Homo sapiens) (UniProt Q01094); test: ATG_E2F_CIS: Attagene CIS-FACTORIAL HepG2 Assay for human E2F Transcription Factor 1 (AID 2282935); conditions: HepG2 Attagene cis-reporter, E2F reporter RNA transcripts; actives raise or lower the signal
# Transcription factor E2F1 (Homo sapiens), sequence (Q01094 whole entry, looked up): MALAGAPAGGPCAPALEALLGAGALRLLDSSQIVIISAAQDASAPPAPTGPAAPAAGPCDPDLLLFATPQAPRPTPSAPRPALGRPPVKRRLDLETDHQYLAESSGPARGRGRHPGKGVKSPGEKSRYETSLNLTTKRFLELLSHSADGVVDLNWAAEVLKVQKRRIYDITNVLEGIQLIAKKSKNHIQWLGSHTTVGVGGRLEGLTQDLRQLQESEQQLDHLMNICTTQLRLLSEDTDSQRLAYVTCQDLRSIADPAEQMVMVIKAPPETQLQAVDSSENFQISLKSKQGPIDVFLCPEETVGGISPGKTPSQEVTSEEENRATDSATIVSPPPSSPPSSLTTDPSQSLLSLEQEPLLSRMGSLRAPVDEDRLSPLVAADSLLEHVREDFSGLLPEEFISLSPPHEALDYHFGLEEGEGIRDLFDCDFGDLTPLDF
# Method in brief: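 Transient MRTU transfection of HepG2; 24 h compound exposure; RNA → oligo(dT) RT → PCR → FAM label → HpaI cut → CE fluorescence. Gain/loss of signal fit against DMSO.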
# [8] = ATG_E_Box_CIS: Attagene CIS-FACTORIAL HepG2 Assay for human Enhancer Box (E-box) (AID 2282936); conditions: HepG2 E-box cis-reporter transcription, actives raise or lower the signal
# Method in brief: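 Transiently transfected HepG2, endogenous TF-driven reporters, 24 h dosing. Readout: RT-PCR plus capillary electrophoresis of fluorescent reporter fragments. Gain or loss of signal fitted bidirectionally against DMSO baseline.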
# [9] = ATG_M_61_CIS: Attagene CIS-FACTORIAL HepG2 Assay for M61 Transcription Factor (Internal Marker) (AID 2282937); conditions: HepG2 Attagene CIS-FACTORIAL M61 internal marker reporter; actives raise or lower the signal
# Method in brief: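 Fluorescence from labelled cDNA fragments, separated by capillary electrophoresis, quantifies reporter induction. HepG2 cells bearing transiently transfected cis-promoter MRTUs were incubated with test chemical for 24 h; DMSO defined baseline for gain/loss fitting.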
# [10] = ATG_EGR_CIS: Attagene CIS-FACTORIAL HepG2 Assay for human Early Growth Response 1 (EGR1) (AID 2282938); conditions: HepG2 Attagene CIS-FACTORIAL EGR reporter mRNA; actives raise or lower the signal
# Method in brief: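 Cell-based multiplex transcription assay: HepG2 carrying transfected cis-element reporter units, 24 h chemical treatment. Fluorescence from capillary electrophoresis of RT-PCR products gives mRNA levels; fitting is bidirectional relative to DMSO.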
# [11] = ATG_M_19_CIS: Attagene CIS-FACTORIAL HepG2 Assay for M19 Transcription Factor (Internal Marker) (AID 2282939); conditions: HepG2 Attagene CIS-FACTORIAL M19 internal marker reporter; actives raise or lower the signal
# Method in brief: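 HepG2 cells transiently transfected with cis-regulated multiple reporter transcription units were dosed for 24 h; reporter mRNA was quantified by RT-PCR, 6-FAM primer-extension labelling, HpaI digestion and capillary electrophoresis, with bidirectional fitting against DMSO baseline.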
# [12] = ATG_ERE_CIS: Attagene CIS-FACTORIAL HepG2 Assay for Estrogen Response Element (ERE) (AID 2282940); conditions: HepG2 ERE cis-reporter, Attagene RNA transcript; actives raise or lower the signal
# Method in brief: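 HepG2 cells transiently transfected with cis-promoter-driven multiplexed reporter transcription units report endogenous TF activity. After 24 h compound exposure, reporter mRNA is quantified by RT-PCR with capillary electrophoresis fluorescence; bidirectional fitting versus DMSO baseline.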
# [13] = ATG_Ets_CIS: Attagene CIS-FACTORIAL HepG2 Assay for human Erythroblast Transformation Specific (ETS) (AID 2282941); conditions: HepG2 ETS cis-reporter transcription, actives raise or lower the signal
# Method in brief: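 Cis-regulated reporter mRNA induction in HepG2 (transient transfection), 24 h exposure, RT-PCR plus capillary electrophoresis detection; DMSO serves as negative control and baseline.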
# [14] = target: Hepatocyte nuclear factor 3-beta (Homo sapiens) (UniProt Q9Y261); test: ATG_FoxA2_CIS: Attagene CIS-FACTORIAL HepG2 Assay for human Forkhead box A2 (FOXA2) (AID 2282942); conditions: HepG2 cis-reporter transcription factor activity, 24 h; actives raise or lower the signal
# Hepatocyte nuclear factor 3-beta (Homo sapiens), sequence (Q9Y261 whole entry, looked up): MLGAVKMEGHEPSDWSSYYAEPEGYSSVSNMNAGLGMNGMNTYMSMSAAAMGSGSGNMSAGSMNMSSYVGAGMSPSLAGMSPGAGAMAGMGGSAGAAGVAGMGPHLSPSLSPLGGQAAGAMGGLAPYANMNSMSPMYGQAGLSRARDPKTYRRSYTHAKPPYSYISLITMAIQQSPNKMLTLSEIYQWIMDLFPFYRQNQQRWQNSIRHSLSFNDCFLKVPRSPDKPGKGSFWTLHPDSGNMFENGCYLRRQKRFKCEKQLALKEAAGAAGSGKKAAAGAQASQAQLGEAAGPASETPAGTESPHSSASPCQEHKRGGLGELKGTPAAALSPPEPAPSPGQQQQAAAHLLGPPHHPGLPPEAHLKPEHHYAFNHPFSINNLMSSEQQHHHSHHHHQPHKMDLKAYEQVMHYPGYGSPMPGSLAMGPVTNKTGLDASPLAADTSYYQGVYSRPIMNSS
# Method in brief: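 In transiently transfected human HepG2 cells, promoter-driven reporter mRNA levels after 24 h chemical exposure are determined via RT-PCR with capillary electrophoresis. DMSO serves as baseline for bidirectional fitting.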
# [15] = ATG_FoxO_CIS: Attagene CIS-FACTORIAL HepG2 Assay for human Forkhead box O (FoxO) (AID 2282943); conditions: HepG2 Attagene cis-reporter, FoxO element, mRNA; actives raise or lower the signal
# Method in brief: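 Read-out: fluorescence of 6-FAM-labelled reporter cDNA fragments resolved by capillary electrophoresis. Transiently transfected HepG2 cells were dosed for 24 h; activity fitted in both directions relative to DMSO controls.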
# [16] = ATG_GATA_CIS: Attagene CIS-FACTORIAL HepG2 Assay for human GATA Binding Protein (AID 2282944); conditions: HepG2 GATA cis-element reporter, Attagene multiplex mRNA; actives raise or lower the signal
# Method in brief: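 HepG2 cells transiently transfected with multiplexed cis-element reporter units reflecting endogenous transcription factor activity; reporter mRNA measured after 24 h dosing by RT-PCR, 6-FAM labeling, HpaI digestion and capillary electrophoresis. Bidirectional fitting versus DMSO baseline.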
# [17] = ATG_GLI_CIS: Attagene CIS-FACTORIAL HepG2 Assay for human Zinc Finger Protein GLI1 (AID 2282945); conditions: HepG2, Attagene cis-factorial reporter mRNA, GLI element; actives raise or lower the signal
# Method in brief: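 Transiently transfected HepG2 cells report endogenous transcription factor activity via cis-element-driven reporter units. After 24 h compound exposure, reporter mRNA was measured by RT-PCR with capillary electrophoresis; bidirectional fitting against DMSO baseline.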
# [18] = target: Aryl hydrocarbon receptor (Homo sapiens) (UniProt P35869); test: ATG_Ahr_CIS: Attagene CIS-FACTORIAL HepG2 Assay for human Aryl Hydrocarbon Receptor (Ahr) (AID 2282930); conditions: HepG2 AhR cis-factorial reporter transcription; actives raise or lower the signal
# Aryl hydrocarbon receptor (Homo sapiens), sequence (P35869 whole entry, looked up): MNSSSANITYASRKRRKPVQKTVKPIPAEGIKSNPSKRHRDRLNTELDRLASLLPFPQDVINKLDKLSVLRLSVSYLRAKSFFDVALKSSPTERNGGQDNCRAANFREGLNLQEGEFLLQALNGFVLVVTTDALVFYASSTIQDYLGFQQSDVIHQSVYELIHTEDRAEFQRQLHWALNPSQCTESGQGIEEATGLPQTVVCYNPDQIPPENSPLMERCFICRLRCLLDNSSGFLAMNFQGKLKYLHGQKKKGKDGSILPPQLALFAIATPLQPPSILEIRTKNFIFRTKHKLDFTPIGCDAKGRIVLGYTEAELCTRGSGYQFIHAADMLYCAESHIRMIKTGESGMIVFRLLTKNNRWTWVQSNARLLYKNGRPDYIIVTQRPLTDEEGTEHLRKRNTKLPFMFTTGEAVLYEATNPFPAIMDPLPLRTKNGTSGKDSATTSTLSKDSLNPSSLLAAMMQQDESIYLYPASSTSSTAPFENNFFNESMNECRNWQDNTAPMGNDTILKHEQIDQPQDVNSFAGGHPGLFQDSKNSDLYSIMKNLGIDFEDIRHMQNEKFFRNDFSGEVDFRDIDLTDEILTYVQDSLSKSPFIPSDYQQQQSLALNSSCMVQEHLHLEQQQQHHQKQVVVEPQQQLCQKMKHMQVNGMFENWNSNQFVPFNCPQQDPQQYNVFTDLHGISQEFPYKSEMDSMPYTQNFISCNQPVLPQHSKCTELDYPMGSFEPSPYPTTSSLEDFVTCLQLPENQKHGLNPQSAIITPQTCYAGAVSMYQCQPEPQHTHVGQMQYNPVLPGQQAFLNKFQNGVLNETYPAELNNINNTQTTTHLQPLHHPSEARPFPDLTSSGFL
# Method in brief: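 Read-out: reporter mRNA quantified by RT-PCR with fluorescent primer extension and capillary electrophoresis. Human HepG2 liver cells carried transfected cis-promoter reporter units and were exposed to chemical for 24 h; gain or loss fitted relative to DMSO.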
# [19] = target: Retinoic acid receptor alpha (Homo sapiens) (UniProt P10276); test: ATG_DR5_RAR_CIS: Attagene CIS-FACTORIAL HepG2 Assay for human Retinoic Acid Receptor Alpha (RARE), DR5 submotif (AID 2282934); conditions: HepG2 Attagene cis-factorial RARE DR5 reporter, mRNA; actives raise or lower the signal;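 as to AC50: reporter responds to endogenous RAR alpha beta and gamma in HepG2 not RARA alone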
# Retinoic acid receptor alpha (Homo sapiens), sequence (P10276 whole entry, looked up): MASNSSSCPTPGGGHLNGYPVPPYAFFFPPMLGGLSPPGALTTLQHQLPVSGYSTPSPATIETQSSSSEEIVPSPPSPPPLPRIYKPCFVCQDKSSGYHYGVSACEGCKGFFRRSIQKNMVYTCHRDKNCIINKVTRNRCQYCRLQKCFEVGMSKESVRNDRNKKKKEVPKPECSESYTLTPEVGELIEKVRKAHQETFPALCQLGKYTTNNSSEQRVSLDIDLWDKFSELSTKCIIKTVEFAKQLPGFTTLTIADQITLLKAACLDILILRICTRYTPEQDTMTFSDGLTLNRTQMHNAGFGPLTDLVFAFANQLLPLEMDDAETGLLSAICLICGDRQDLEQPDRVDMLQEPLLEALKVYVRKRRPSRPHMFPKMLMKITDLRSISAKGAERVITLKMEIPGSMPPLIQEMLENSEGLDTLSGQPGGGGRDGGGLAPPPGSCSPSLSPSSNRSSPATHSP
# Method in brief: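 Read-out: DR5-driven reporter transcript measured by RT-PCR, 6-FAM primer extension, HpaI digest and capillary electrophoresis. Human HepG2 liver cells carry transiently transfected cis-element reporter constructs; dosing lasts 24 h. Gain or loss of signal fitted against DMSO baseline.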
smiles,measurement,setting,value
CC1(C)O[C@@H]2C[C@H]3[C@@H]4C[C@H](F)C5=CC(=O)CC[C@]5(C)[C@H]4[C@@H](O)C[C@]3(C)[C@]2(C(=O)CO)O1,outcome,[1],inactive
same,outcome,[2],inactive
same,outcome,[3],inactive
same,outcome,[4],inactive
same,outcome,[5],inactive
same,outcome,[6],inactive
same,outcome,[7],inactive
same,outcome,[8],inactive
same,outcome,[9],inactive
same,outcome,[10],inactive
same,outcome,[11],inactive
same,outcome,[12],inactive
same,outcome,[13],inactive
same,outcome,[14],inactive
same,outcome,[15],inactive
same,outcome,[16],inactive
same,outcome,[17],inactive
CCCCCCCCCCCCCCCCCC#N,outcome,[1],inactive
same,outcome,[2],inactive
same,outcome,[3],inactive
same,outcome,[18],inactive
same,outcome,[4],inactive
same,outcome,[5],inactive
same,outcome,[6],inactive
same,outcome,[19],inactive
same,outcome,[7],inactive
same,outcome,[8],inactive
same,outcome,[9],inactive
same,outcome,[11],inactive
same,outcome,[12],inactive
same,outcome,[13],inactive
same,outcome,[14],inactive
same,outcome,[15],inactive
same,outcome,[16],inactive
same,outcome,[17],inactive
CC1=Nc2ccc3ccccc3c2C1(C)C,outcome,[1],inactive
same,AC50,[2],66.4 µM (active)
same,outcome,[3],inactive
same,outcome,[18],inactive
same,AC50,[4],66 µM (active)
same,outcome,[5],inactive
same,AC50,[6],65.7 µM (active)
same,outcome,[7],inactive
same,outcome,[8],inactive
same,outcome,[9],inactive
same,outcome,[10],inactive
same,outcome,[11],inactive
same,outcome,[12],inactive
same,outcome,[13],inactive
same,outcome,[14],inactive
same,outcome,[15],inactive
same,outcome,[17],inactive
O=C(O)c1cc2ccccc2nc1C(=O)O,outcome,[1],inactive
same,outcome,[2],inactive
same,outcome,[3],inactive
same,AC50,[18],41.1 µM (active)
same,outcome,[4],inactive
same,outcome,[5],inactive
same,outcome,[6],inactive
same,outcome,[19],inactive
same,outcome,[7],inactive
same,outcome,[8],inactive
same,outcome,[11],inactive
same,outcome,[12],inactive
same,outcome,[13],inactive
same,outcome,[14],inactive
same,outcome,[15],inactive
same,outcome,[16],inactive
same,outcome,[17],inactive
COCCCOCCCOC,outcome,[1],inactive
same,outcome,[3],inactive
same,outcome,[18],inactive
same,outcome,[4],inactive
same,outcome,[5],inactive
same,outcome,[6],inactive
same,outcome,[19],inactive
same,outcome,[7],inactive
same,outcome,[8],inactive
same,outcome,[9],inactive
same,outcome,[11],inactive
same,outcome,[12],inactive
same,outcome,[14],inactive
same,outcome,[15],inactive
same,outcome,[16],inactive
same,outcome,[17],inactive
O=C(Nc1ccccc1SSc1ccccc1NC(=O)c1ccccc1)c1ccccc1,outcome,[1],inactive
same,outcome,[2],inactive
same,outcome,[3],inactive
same,AC50,[18],2.79 µM (active)
same,outcome,[5],inactive
same,outcome,[6],inactive
same,outcome,[19],inactive
same,outcome,[7],inactive
same,outcome,[8],inactive
same,outcome,[9],inactive
same,outcome,[10],inactive
same,outcome,[11],inactive
same,outcome,[12],inactive
same,outcome,[13],inactive
same,outcome,[14],inactive
same,outcome,[15],inactive
same,outcome,[16],inactive
same,AC50,[17],100 µM (active)
CC(=O)Oc1ccc(C(C)=O)cc1,outcome,[1],inactive
same,outcome,[2],inactive
same,outcome,[3],inactive
same,outcome,[4],inactive
same,outcome,[5],inactive
same,outcome,[6],inactive
same,outcome,[19],inactive
same,outcome,[7],inactive
same,outcome,[8],inactive
same,outcome,[10],inactive
same,outcome,[11],inactive
same,outcome,[12],inactive
same,outcome,[13],inactive
same,outcome,[14],inactive
same,outcome,[15],inactive
same,outcome,[16],inactive
same,outcome,[17],inactive
CC=CC(F)(F)C(F)(F)C(F)(F)F,outcome,[1],inactive
same,outcome,[3],inactive
same,outcome,[18],inactive
same,outcome,[5],inactive
same,outcome,[6],inactive
same,outcome,[19],inactive
same,outcome,[7],inactive
same,outcome,[9],inactive
same,outcome,[10],inactive
same,outcome,[11],inactive
same,outcome,[12],inactive
same,outcome,[14],inactive
same,outcome,[15],inactive
same,outcome,[17],inactive
O=C1C(N(CO)C(=O)NCO)N(CO)C(=O)N1CO (stereo not given),outcome,[1],inactive
same,outcome,[2],inactive
same,outcome,[3],inactive
same,outcome,[18],inactive
same,outcome,[5],inactive
same,outcome,[6],inactive
same,outcome,[19],inactive
same,outcome,[7],inactive
same,outcome,[8],inactive
same,outcome,[9],inactive
same,outcome,[10],inactive
same,outcome,[11],inactive
same,outcome,[12],inactive
same,outcome,[13],inactive
same,outcome,[14],inactive
same,outcome,[15],inactive
same,outcome,[16],inactive
same,outcome,[17],inactive
CCCCCCCCCCOS(=O)(=O)O,outcome,[1],inactive
same,outcome,[2],inactive
same,AC50,[3],67 µM (active)
same,outcome,[18],inactive
same,outcome,[4],inactive
same,outcome,[5],inactive
same,outcome,[6],inactive
same,AC50,[19],61.3 µM (active)
same,outcome,[7],inactive
same,outcome,[8],inactive
same,outcome,[9],inactive
same,outcome,[10],inactive
same,outcome,[11],inactive
same,outcome,[12],inactive
same,outcome,[13],inactive
same,outcome,[15],inactive
same,outcome,[16],inactive
same,outcome,[17],inactive
